ELG1 DNA repair: inhibitors of ELG1-dependent DNA repair in HEK293T cells. 2.3% of 330,000 active. HEK293T ELG1-luciferase reporter, luminescence, 16 h; DNA damage induced by 5-fluorouridine. Potency, µM (titrated, usually from 46.1 µM), actives largely listed as inhibitors; note: nearly all actives have a fitted effect of over 55% in size
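DMSO vehicle served as the neutral condition. Each well held 2,000 cells given 5-fluorouridine plus compound; after 16 hr at 37 °C/5% CO2, ONE-Glo was added and luciferase measured 30 min later.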
HT1080 IDH1KD tx: toxicity to HT-1080 IDH1 knockdown cells (counter line). HT-1080 IDH1 knockdown viability, ATP luminescence, 48 h. Potency, µM (top dose mostly 46.1 µM), hits mostly cytotoxic. 2% of 360,000 active
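HT-1080-IDH1KD cells (IDH1 knocked down), 750/well in RPMI with 5% FBS, treated with compound 48 h at 37 degrees C. Viability by CellTiter-Glo luminescence, normalised to DMSO and no-cell wells; concentration-response curves classed.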
TDP1 cell CPT: growth inhibition of DT40 Tdp1-/-;hTDP1 cells with camptothecin (screen for TDP1 inhibitors); chicken DT40 Tdp1-/-;hTDP1 cells + 20 nM CPT, ATP luminescence, 48 h; Potency, µM (highest dose often 46.2 µM), most hits filed as inhibitors; 12% of 420,000 active; AID 686979; note: nearly all actives have a fitted effect of over 55% in size
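Chicken DT40 Tdp1-/- cells stably complemented with human TDP1 were seeded at 400 cells/well in medium containing 20 nM camptothecin, exposed to pin-transferred compounds, and grown at 37 °C for at least 48 hr. Viability was read as ATP luminescence.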
IL1B secr inh: inhibitors of inflammasome signaling (IL-1 beta secretion); THP-1 LPS/ATP IL-1B secretion, AlphaLISA, 16 h; active compounds read low; activity change, % at 57.5 µM; 4.7% of 360,000 active; in the data active = activity change below about -50%; inconclusive = mostly about -30% to -49%
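THP-1 cells pretreated 1 hr with compounds (up to 57.5 uM final), then stimulated with LPS (250 ng/mL final) plus ATP (1.25 mM final); secreted IL-1B measured by AlphaLISA after 16 hr, decreased signal indicating inhibition.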
HT1080NT lethal: kills 2HG-producing HT-1080-NT fibrosarcoma cells. HT-1080-NT fibrosarcoma viability, CellTiter-Glo ATP luminescence, 48 h. Potency, µM (doses to about 46.1 µM), actives largely listed as cytotoxic. 1.6% of 360,000 active. AID 686970;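 note: NT is the 2HG producing partner of a matched IDH1 knockdown line; nearly all actives have a fitted effect of over 55% in size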
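HT-1080-NT fibrosarcoma cells (2HG-overproducing), 750 cells/well in RPMI with 5% FBS, dosed after 2 h and incubated 48 h at 37C. CellTiter-Glo luminescence normalized to DMSO and no-cell wells; concentration-response curves fitted and classed.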
DT40 TDP1 no CPT: qHTS for Inhibitors of human tyrosyl-DNA phosphodiesterase 1 (TDP1): qHTS in cells in absence of CPT; DT40 Tdp1-/- hTDP1 cells, no CPT, ATP luminescence, 48 h; Potency, µM (highest dose often 46.2 µM), usual class: inhibitors; 15% of 420,000 active; note: nearly all actives have a fitted effect of over 55% in size
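Luminescent ATP content (CellTiter-Glo) served as the growth readout. Knockout chicken DT40 cells expressing human TDP1 were exposed to compounds without camptothecin for a minimum 48 hr at 37 °C.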
A number is an active result; . = inactive; ? = inconclusive; / = no result shown. Shown are actives, neighbours in structure and some others; about 19% of the full set was active somewhere. Unless noted, calls come from the whole dose curve; as a rule, active = well fitted curve in the direction sought with a large enough effect; inconclusive = small, poorly fitted or top-dose-only effect, or another doubt; inactive = no such curve, though single readings can be large; an effect the other way counts as inactive or inconclusive.

SMILES	ELG1 DNA repair	HT1080 IDH1KD tx	TDP1 cell CPT	IL1B secr inh	HT1080NT lethal	DT40 TDP1 no CPT
Oc1ccc(N2CCN(Cc3c(-c4ccccc4)nc4ccccn34)CC2)cc1	.	.	?	.	.	15µM
COc1ccc(NC(=O)C(Sc2ccccc2)c2ccccc2)c(OC)c1 (stereo unspecified)	.	?	.	.	.	?
Cc1c(Cl)cccc1NC(=O)NCCOCCn1c(=O)oc2ccccc21	/	/	8.2µM	/	/	7.31µM
Nc1nc(=O)n(C2OC(CO)C(O)C2O)cc1F (stereo unspecified)	/	.	0.033µM	.	?	0.0058µM
O=C(O)COc1ccc(/C=N/NC(=O)/C(=C/C=C/c2ccccc2)NC(=O)c2ccccc2)cc1	.	.	.	.	.	.
O=C(Nc1ccc(Cl)cn1)c1ccc(Oc2ccccc2)cc1	?	.	.	-67.0	.	?
CCc1cccc(C)c1NC(=O)C(NS(=O)(=O)c1ccc2c(c1)CCC(=O)N2)c1ccccc1 (stereo unspecified)	/	/	.	/	/	.
CC1(c2ccc(Cl)cc2)NC(=O)N(CC(=O)Nc2ccc(F)cc2)C1=O (stereo unspecified)	.	.	.	.	.	.
COc1ccc(CCNS(=O)(=O)c2ccc(N3CCCCS3(=O)=O)cc2)cc1OC	/	/	?	/	/	21µM
N#C/C(=C(/O)COC(=O)CSc1ccc(Cl)cc1)c1nc2ccccc2[nH]1	?	.	18.4µM	-102.0	.	5.17µM
COCCNC(=O)c1ccc2c(=O)n(CCOC)c(SCC(=O)c3c[nH]c4ccccc34)nc2c1	/	/	23µM	/	/	13µM
CCS(=O)(=O)c1ccc2oc(SCC(=O)NC34CC5CC(CC(C5)C3)C4)nc2c1	.	.	?	.	.	13µM
CCOc1ccccc1C1CC(=O)Nc2cc3c(cc21)OCCO3 (stereo unspecified)	?	4.1µM	1µM	.	?	0.52µM
CC(C)(C)C1CCc2nc(NC(=O)COc3ccccc3[N+](=O)[O-])sc2C1 (stereo unspecified)	/	/	16.4µM	/	/	?
Cc1ccc(C)c(NC(=O)Cn2c(=O)n(-c3ccccc3C)c(=O)c3c2c2cc(C)ccc2n3C)c1	/	/	?	/	/	.
CCOc1ccc(CCNC(=O)c2cccc(S(=O)(=O)N3CCCCC3)c2)cc1OCC	?	.	13µM	.	.	7.3µM
O=C(COC(=O)c1cc([N+](=O)[O-])ccc1N1CCOCC1)c1ccc(F)cc1	.	.	.	.	.	?
COc1cc(C2C(=O)N(C3CCCCCC3)CC(=O)N2CCc2ccccc2)ccc1OC(C)C (stereo unspecified)	/	/	16µM	/	/	13µM
O=S1(=O)CCOC[C@H](CC2CCCCC2)N1Cc1cccc(F)c1	.	.	?	.	.	?
CN(C)C(CNC(=O)c1cccc(S(=O)(=O)Nc2ccc(SC(F)F)cc2)c1)c1ccccc1 (stereo unspecified)	/	.	?	.	.	?
COc1cc2c(cc1NC(=S)Nc1cccc3ccccc13)oc1ccccc12	.	.	.	.	.	?
O=C(COc1cccnc1[N+](=O)[O-])Nc1cccc2ccccc12	.	.	.	.	.	.
C=CCCC(=O)N1CCCC(Cc2cccc(Cl)c2)(C(=O)OCC)C1 (stereo unspecified)	.	.	?	-56	.	?
Cc1ccc(C(=O)CSc2nnc(CNc3ccc(C)cc3C)n2Cc2ccco2)cc1	.	?	21µM	.	?	?
CCOc1ccc(CNC(=O)CCCn2nc(CC)n3c(cc4occc43)c2=O)cc1	?	.	?	.	.	?
COc1ccc(NS(=O)(=O)c2c(F)cccc2F)cc1S(=O)(=O)N1CCOCC1	.	.	.	.	.	.
N#CCC(=O)N/N=C/c1cn(Cc2cccc3ccccc23)c2ccccc12	.	10µM	5.2µM	.	?	3.7µM

Screening results deposited in PubChem BioAssay by National Center for Advancing Translational Sciences (NCATS).
